# From PubChem BioAssay
# ST2 IL33 inh: blocks human ST2 binding to IL-33; Q01638; inhibition, % for hits at 17 µM; 78,000 compounds, 2.3% hits; AlphaLISA ST2-Fc/biotin-IL-33 interaction, 1 h; in the data active means inhibition above about 30%
# Target sequence (Q01638 whole entry, looked up): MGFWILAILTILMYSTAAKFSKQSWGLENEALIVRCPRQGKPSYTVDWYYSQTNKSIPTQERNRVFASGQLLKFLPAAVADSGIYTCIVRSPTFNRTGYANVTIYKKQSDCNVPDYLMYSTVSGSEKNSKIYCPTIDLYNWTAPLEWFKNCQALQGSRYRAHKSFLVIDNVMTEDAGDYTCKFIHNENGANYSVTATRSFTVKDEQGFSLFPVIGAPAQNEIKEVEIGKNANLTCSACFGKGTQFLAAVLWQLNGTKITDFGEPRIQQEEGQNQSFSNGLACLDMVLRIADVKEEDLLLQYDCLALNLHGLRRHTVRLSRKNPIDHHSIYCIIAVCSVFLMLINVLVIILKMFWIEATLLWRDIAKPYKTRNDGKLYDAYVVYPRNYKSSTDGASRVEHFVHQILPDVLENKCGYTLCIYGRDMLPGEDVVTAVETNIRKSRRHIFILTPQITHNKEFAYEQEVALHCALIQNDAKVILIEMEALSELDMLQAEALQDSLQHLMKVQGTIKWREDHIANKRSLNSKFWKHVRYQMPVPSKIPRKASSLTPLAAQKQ
# Hits are given with their value; – = inactive; ! = not active in a repeat. Only a selection was taken, and hits are over-represented in it overall.
SMILES,ST2 IL33 inh
COc1ccc(-c2cnn(-c3ccccc3)c2N)cc1OC,–
Cc1ccc([N+](=O)[O-])cc1N1C(=O)CC(Nc2ccc(N3CCOCC3)cc2)C1=O (stereo not given),52%
CC1(C)CC(=O)C2=C(C1)Nc1cc(C(=O)c3ccccc3)ccc1NC2c1ccco1 (stereo not given),–
COc1ccc(C[C@@H]2NC(=O)[C@@H]3C[C@@H](NC(=O)Nc4cccc(SC)c4)CCN3C2=O)cc1,33%
COc1ccc(-c2nccn2-c2cccc(CO)c2)c(Cl)c1OC,–
O=C(CS(=O)(=O)c1cn(Cc2ccc(F)cc2)c2ccccc12)N1CCc2ccccc21,–
CN1C[C@@H](N)C[C@H]1C(=O)NCC1CCN(CCc2ccccc2)CC1,–
Cc1cc(Br)ccc1NC(=O)c1ccc2c(c1)C(=O)N(CC(C)C)C2=O,–
Nc1c(C(=O)Nc2ccccc2)sc2nc3c(cc12)CCCCC3,–
Cc1ccccc1CCC(=O)N(C)CC1(CO)CCOCC1,–
O=C(NCCCN1CCCC1)c1cc(=O)[nH]c2ccc(S(=O)(=O)N3CCCCCC3)cc12,–
Cc1ccc(-c2ccc(C(=O)NC(C)c3cnn(C)c3)o2)cc1 (stereo not given),–
CCN1CCCC1CNC(=O)C1(O)c2ccccc2NC(=O)N1c1cccc(OC)c1 (stereo not given),–
Cc1cccc(N2C(=O)CC(N3CCOCC3)C2=O)c1 (stereo not given),–
O=[N+]([O-])c1ccc(N2CCN(S(=O)(=O)c3ccc(Cl)cc3)CC2)cc1,35.0%
O=C1NC(=Nc2ccccc2)S/C1=C/c1cc2c(cc1Br)OCO2,–
Cc1ccc(C)c(CN2C(=O)CSc3ccc(C(=O)NCC4CCCO4)cc32)c1 (stereo not given),–
Cc1ccc(-c2ccc(/C=C3/C(=O)NN(c4ccc(F)cc4)C3=O)o2)c([N+](=O)[O-])c1C,42%
Cc1nc(-c2ccc([N+](=O)[O-])cc2)cs1,–
Cc1ccc(NCC(O)Cn2c(C)c(C)c3ccccc32)cc1C (stereo not given),–
Cc1ccc(-n2cc(-c3ccc4c(c3)OCO4)[nH]c2=O)cc1,–
O=C(CSc1c2c(nc3ccc(Cl)cc13)CCCC2)NCc1ccccn1,–
O=c1[nH]nc(Cc2ccccc2)c2ccccc12,–
Cc1c(O)cc(C(=O)N2CCCC(c3[nH]ncc3-c3ccccc3)C2)cc1O (stereo not given),–
CCN1CCCC1CNC(=O)CSc1cc(=O)n(C)c2ccccc12 (stereo not given),–
SMILES,ST2 IL33 inh
CCc1cccc(OCCCN2CCCC2)c1,–
COc1cc([N+](=O)[O-])cc(C=Nc2ccc(-c3nc4c(C)cccc4o3)cc2)c1O,–
Cc1ccc(C2CC(c3ccc(C(C)C)cc3)n3ncnc3N2)cc1 (stereo not given),–
COc1ccc(CNC(=O)c2cc(-c3ccc4c(c3)OCO4)on2)cc1,–
CC1CN(C(=O)NC2(C(F)(F)F)Oc3ccc(Cl)cc3O2)CC(C)O1 (stereo not given),–
CN(C)CCn1c(SCC(N)=O)nc2c(sc3ccccc32)c1=O,–
O=C(NCCc1ccc(Cl)cc1)c1ccc(Cn2c(=O)[nH]c3ccsc3c2=O)cc1,37%!
O=C(N[C@H]1C[C@H]2C(=O)NC[C@@H](CCC(=O)N3CCN(c4ccccn4)CC3)N2C1)C1CC1,–
COc1cc([N+](=O)[O-])cc(C=Nc2cccc(-c3nc4c(C)cccc4o3)c2)c1O,–
O=c1oc2cc(O)ccc2cc1-c1nc(-c2ccc3ccccc3c2)cs1,–
CCCc1nc(C)cc(-c2cc(N)nc3[nH]ccc23)n1,–
Cc1cccn2c(=O)c3cc(C(=O)NCc4cccnc4)c(=N)n(CCCn4ccnc4)c3nc12,–
COc1ccccc1Oc1nc2c(c(=O)n(C)c(=O)n2C)n1Cc1ccccc1,–
O=C(c1cccc(=O)[nH]1)N(Cc1ccccn1)CC1CCCO1 (stereo not given),–
Cc1cccc(C)c1NC(=O)CSc1nnc(-c2ccccc2)c(-c2ccccc2)n1,–
O=S(=O)(c1ccccc1)c1nc(-c2ccc(Cl)cc2)oc1NCc1ccco1,–
Cc1cccn2cc(CCN3C(=O)c4ccccc4C3=O)nc12,–
Cc1ccc(-c2nc3cccnc3o2)cc1NC(=O)c1cccc([N+](=O)[O-])c1C,–
COc1ccc(S(N)(=O)=O)cc1,–
CC1CCCN(S(=O)(=O)c2cc(Br)cc3c2N(C(=O)C2CC2)CC3)C1 (stereo not given),–
c1ccc(C2(CNc3ccccn3)CCCC2)cc1,–
Cc1c(-c2ccc(C(C)N3CCCCC3)cc2)c(=O)n(C)c(=O)n1C (stereo not given),–
Cc1ccc(C(=O)Nc2cc(-c3nc4ncccc4o3)ccc2C)cc1C,–
Oc1ccccc1C1=Nc2ccccc2N=C(c2ccccc2)C1,–
CC(=O)Nc1ccc(S(=O)(=O)N(CCCN2CCOCC2)Cc2cccs2)cc1,–
SMILES,ST2 IL33 inh
Cc1nc2ncccn2c1C(=O)NCCCc1nc2ccccc2n1C,–
COc1ccc(C=NS(=O)(=O)c2ccccc2)c(OC)c1,–
O=[N+]([O-])c1cccnc1N1CCOCC1,–
COc1ccc(-c2csc(=Nc3ccccc3)n2CCO)cc1,38%
c1cc2c(-c3ccc(NC4CCCC4)nn3)cc(NC3CCNCC3)nc2[nH]1,40%
COCCOC(=O)c1c(C)oc2ccc(NS(=O)(=O)c3c(C)cc(C)cc3C)cc12,–
O=C(N[C@H]1CCN2C(=O)N(c3cccc(C(F)(F)F)c3)C(=O)[C@@H]2C1)c1ccncc1,56%
CSc1cccc(NC(=O)Cc2c(C(=O)O)[nH]c3ccccc23)c1,–
O=C(NC1CCCCC1)N[C@H]1CO[C@H]2[C@@H]1OC[C@@H]2n1nnnc1Oc1ccc(-n2ccnc2)cc1,–
COc1ccc(NS(=O)(=O)c2c(C)cc(C)nc2Cl)cc1,–
CNc1ccc(C)cc1C(=O)N[C@H]1C[C@H]2CN(C)CCN2C1,–
Cc1ccc2oc(-c3ccc(NC(=O)c4ccc5c(c4)OCCO5)cc3O)nc2c1,32.0%
O=C(Cn1c(=O)[nH]c2ccsc2c1=O)NCc1ccccc1,–
CCOc1cc(C(=O)Nc2cc(-c3nc4ncccc4o3)ccc2C)cc(OCC)c1OCC,37.0%
OCCn1c(-c2ccc(Cl)c(Cl)c2)csc1=Nc1ccccc1,48.0%
N#C/C(=C\c1cc2c(cc1Br)OCO2)c1nc2ccccc2[nH]1,–
O=C(c1cnc2ccccc2n1)N1CCn2c(nc3ccccc32)C1,–
CN1CCN(CCCOc2ccc(C(C)(C)c3ccccc3)cc2)CC1,–
O=C1NN(c2ccccc2)C(=O)/C1=C/c1ccccc1OCc1c(F)cccc1Cl,41%
Cc1cc(S(=O)(=O)N2CCN(S(=O)(=O)c3ccc(Cl)c(C)c3)C(C)C2)ccc1Cl (stereo not given),–
O=C(Nc1ccccc1O)c1ccc(Br)c(S(=O)(=O)N2CCOCC2)c1,–
O=C(c1ccccc1)N1C[C@@H]2C[C@H](C1)c1ccc(-c3ccccc3CN3CCOCC3)c(=O)n1C2,–
COc1ccc(CNC(=O)c2cc3cc4ccc(OC)cc4nc3s2)cc1,38%
Cc1ccc(-c2csc(NC(=O)c3ccc(S(=O)(=O)N4CCc5ccccc54)cc3)n2)o1,39%
Cc1cccn2c(=O)c3cc(C(=O)NCC4CCCO4)c(=N)n(CCOCCO)c3nc12 (stereo not given),–
Cc1nc2c(ccc3nc(NC(=O)c4ccc(C)c(C)c4)sc32)s1,41%
CC(C)(C)c1ccc(C(=O)Nc2ccc(S(=O)(=O)N3CCCC3)cc2)cc1,–
